Reference: PubChem BioAssay
Where “and” joins values, the source holds several entries; their conditions need not be identical. Identical values can stand only once. For part of these data: Entries with a potency or affinity are not part of this list.

Key:
[1] = blockers of polyQ-driven CASP3 activation – cell-based (AID 1583); conditions: polyglutamine-induced caspase-3 activation, cell assay; stronger effect = higher value;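 tested at 10 µM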
[2] = yeast 75Q aggregation reduction – 75Q-TubU reporter (AID 1593); conditions: Yeast 75Q polyglutamine aggregation reporter
[3] = restoration of touch response, mutant HTT neurons – whole organism, C. elegans mechanosensory neurons, N-terminal huntingtin (AID 1599); conditions: C. elegans polyQ-huntingtin mechanosensory neurons, stronger effect = higher value
[4] = blockers of cytochrome c efflux from mitochondria – biochemical, purified mitochondria (AID 1603); conditions: stronger effect = lower value;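 note: mouse liver mitochondria challenged with calcium chloride; signal normalized to the plate average as 100%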
[5] = polyglutamine aggregate formation blockers (AID 1604); conditions: polyglutamine-induced protein aggregation inhibition assay; stronger effect = higher value; tested at 2.5 µM

Nc1nc2c(c(=O)[nH]1)N(C=O)C(CNc1ccc(C(=O)N[C@@H](CCC(=O)O)C(=O)O)cc1)CN2 (stereo not given in full)
inhibition [1]: 16.8% | score [2]: 2.89 | rescue above control [3]: -4.97 | cytochrome c release ratio [4]: 1.12 | inhibition of aggregation [5]: 35%

Cc1cc(C2CCCCC2)n(O)c(=O)c1
inhibition [1]: 60.9% | score [2]: 0.13 | rescue above control [3]: 6.29 | cytochrome c release ratio [4]: 0.91 | inhibition of aggregation [5]: 72.2%

CCN(CC)CCNC(=O)COc1ccc(OC)cc1
inhibition [1]: 62% | score [2]: 1.13 | rescue above control [3]: -1.97 | cytochrome c release ratio [4]: 0.98 | inhibition of aggregation [5]: 72.2%

Cc1cc(C)nc(NS(=O)(=O)c2ccc(N)cc2)n1
inhibition [1]: 5.54% | score [2]: 1.45 | rescue above control [3]: -12.8 | cytochrome c release ratio [4]: 1.13 | inhibition of aggregation [5]: 22.2%

CN(C)c1ccc(C(=C2C=CC(=[N+](C)C)C=C2)c2ccc(N(C)C)cc2)cc1
inhibition [1]: 60.7% | score [2]: -6.36 | rescue above control [3]: 0 | cytochrome c release ratio [4]: 1.35 | inhibition of aggregation [5]: 16.7%

CS(=O)(=O)c1ccc([C@@H](O)[C@@H](CO)NC(=O)C(Cl)Cl)cc1
inhibition [1]: -7.88% | score [2]: 0.79 | rescue above control [3]: -0.62 | cytochrome c release ratio [4]: 0.72 | inhibition of aggregation [5]: 100%

CC(=O)Nc1ccccc1
inhibition [1]: 14.3% and 16.3% | score [2]: 1.29 and 1.35 | rescue above control [3]: -5.57 and 2.9 | cytochrome c release ratio [4]: 1.36 and 1.09 | inhibition of aggregation [5]: 42.4% and 85.9%

CCCCC1C(=O)N(c2ccccc2)N(c2ccccc2)C1=O
inhibition [1]: 9.66% | score [2]: 0.64 | rescue above control [3]: 2.39 | cytochrome c release ratio [4]: 0.96 | inhibition of aggregation [5]: 76%

Nc1ccc(S(=O)(=O)Nc2nccs2)cc1
inhibition [1]: 6.1% | score [2]: 1.37 | rescue above control [3]: -1.24 | cytochrome c release ratio [4]: 0.85 | inhibition of aggregation [5]: 66.2%

Nc1c2c(nc3ccccc13)CCCC2O (stereo not given)
inhibition [1]: 19.1% | score [2]: 1.04 | rescue above control [3]: -4.39 | cytochrome c release ratio [4]: 0.96 | inhibition of aggregation [5]: 59.1%

CC/C(=C(/CC)c1ccc(O)cc1)c1ccc(O)cc1
inhibition [1]: 48.1% | score [2]: 0.36 | rescue above control [3]: -4.53 | cytochrome c release ratio [4]: 0.65 | inhibition of aggregation [5]: 38.5%

Cc1c(NC(C)C)c(=O)n(-c2ccccc2)n1C
inhibition [1]: 6.61% | score [2]: 1.54 | rescue above control [3]: -6.83 | cytochrome c release ratio [4]: 1.16 | inhibition of aggregation [5]: 13.7%

CN(C)CCOC(=O)C(c1ccccc1)C1(O)CCCC1 (stereo not given)
inhibition [1]: -1.25% | score [2]: 1.17 | rescue above control [3]: -1.73 | cytochrome c release ratio [4]: 0.87 | inhibition of aggregation [5]: 90.7%

Cc1ccc(C(=O)C(C)CN2CCCCC2)cc1 (stereo not given)
inhibition [1]: -24.9% | score [2]: 0.57 | rescue above control [3]: -2.41 | cytochrome c release ratio [4]: 0.96 | inhibition of aggregation [5]: 37.2%

N=C(N)N
inhibition [1]: 11.9% | score [2]: 0.82 | rescue above control [3]: -2.24 | cytochrome c release ratio [4]: 0.89 | inhibition of aggregation [5]: 73.1%

CC(=O)Oc1ccccc1C(=O)O
inhibition [1]: -10.2% | score [2]: 1.29 | rescue above control [3]: 9.45 | cytochrome c release ratio [4]: 1.35 | inhibition of aggregation [5]: 61.5%

NC(=O)c1ccc([N+](=O)[O-])cc1Cl
inhibition [1]: 5.22% | score [2]: 1.24 | rescue above control [3]: 31.2 | cytochrome c release ratio [4]: 1.06 | inhibition of aggregation [5]: 82.5%

Oc1cccc(O)c1
inhibition [1]: 9.11% | score [2]: 1.66 | rescue above control [3]: 3.39 | cytochrome c release ratio [4]: 0.9 | inhibition of aggregation [5]: 60.3%

CCC(=O)O[C@H]1[C@H](O[C@@H]2[C@@H](C)[C@H](O[C@H]3C[C@@](C)(OC)[C@@H](O)[C@H](C)O3)[C@@H](C)C(=O)O[C@H](CC)[C@@](C)(O)[C@H](O)[C@@H](C)C(=O)[C@H](C)C[C@@]2(C)O)O[C@H](C)C[C@@H]1N(C)C
inhibition [1]: -0.34% | score [2]: -0.96 | rescue above control [3]: 11.4 | cytochrome c release ratio [4]: 1.02 | inhibition of aggregation [5]: 87.3%

O=c1cc(CO)occ1O
inhibition [1]: 12% | score [2]: 1.29 | rescue above control [3]: 10.1 | cytochrome c release ratio [4]: 0.94 | inhibition of aggregation [5]: 21.8%

O=C(O)c1cc(=O)c2ccccc2o1
inhibition [1]: 6.16% | score [2]: 1.58 | rescue above control [3]: -0.59 | cytochrome c release ratio [4]: 0.94 | inhibition of aggregation [5]: 87.2%

CCn1cc(C(=O)O)c(=O)c2cnc(N3CCNCC3)nc21
inhibition [1]: -5.14% | score [2]: 1.35 | rescue above control [3]: 5.83 | cytochrome c release ratio [4]: 0.98 | inhibition of aggregation [5]: 72.4%

CN1CCCN=C1COC(=O)C(O)(c1ccccc1)C1CCCCC1 (stereo not given)
inhibition [1]: 21.6% | score [2]: 1.24 | rescue above control [3]: 4.84 | cytochrome c release ratio [4]: 0.8 | inhibition of aggregation [5]: 60.8%

CC(=O)NS(=O)(=O)c1ccc(N)cc1
inhibition [1]: 11.3% | score [2]: 1.36 | rescue above control [3]: -14.1 | cytochrome c release ratio [4]: 1.02 | inhibition of aggregation [5]: 48.5%

Nc1ccc(C(=O)O)cc1
inhibition [1]: 2.66% | score [2]: 1.16 | rescue above control [3]: -2.5 | cytochrome c release ratio [4]: 0.9 | inhibition of aggregation [5]: 72.2%

CCn1cc(C(=O)O)c(=O)c2cc(F)c(N3CCNC(C)C3)c(F)c21 (stereo not given)
inhibition [1]: -6.75% | score [2]: 1.15 | rescue above control [3]: 3.68 | cytochrome c release ratio [4]: 1.13 | inhibition of aggregation [5]: 80.3%

Cc1c(C(N)=O)cc([N+](=O)[O-])cc1[N+](=O)[O-]
inhibition [1]: -1.96% | score [2]: 1.25 | rescue above control [3]: 5.37 | cytochrome c release ratio [4]: 1.17 | inhibition of aggregation [5]: 82.7%

O=C(O)c1ccccc1OP(=O)(O)O
inhibition [1]: 6.6% | score [2]: 0.8 | rescue above control [3]: -8.86 | cytochrome c release ratio [4]: 1.13 | inhibition of aggregation [5]: 61%

Cc1cc(=O)n(-c2ccccc2)n1C
inhibition [1]: 22% | score [2]: 1.07 | rescue above control [3]: 2.73 | cytochrome c release ratio [4]: 1.13 | inhibition of aggregation [5]: 22.2%

O=c1c(O)c(-c2ccc(O)c(O)c2)oc2cc(O)cc(O)c12
inhibition [1]: 24.5% | score [2]: 1.53 | rescue above control [3]: 8.75 | cytochrome c release ratio [4]: 1.04 | inhibition of aggregation [5]: 87.3%

CN(C)CCCN1c2ccccc2Sc2ccccc21
inhibition [1]: -14.3% | score [2]: 1.56 | rescue above control [3]: 23.4 | cytochrome c release ratio [4]: 1.27 | inhibition of aggregation [5]: 23.9%

O=c1cc[nH]c(=S)[nH]1
inhibition [1]: 2.52% | score [2]: 1.24 | rescue above control [3]: 1.48 | cytochrome c release ratio [4]: 1.09 | inhibition of aggregation [5]: 41.5%

CN(Cc1cnc2nc(N)nc(N)c2n1)c1ccc(C(=O)N[C@@H](CCC(=O)O)C(=O)O)cc1
inhibition [1]: 25.6% | score [2]: 0.69 | rescue above control [3]: -10.9 | cytochrome c release ratio [4]: 1.08 | inhibition of aggregation [5]: 74.6%

NC[C@H](O)c1ccc(O)c(O)c1
inhibition [1]: 10.9% | score [2]: 1.61 | rescue above control [3]: -5.19 | cytochrome c release ratio [4]: 1.03 | inhibition of aggregation [5]: 44.7%

CC(N)CCCC(C)(C)O (stereo not given)
inhibition [1]: 23.3% | score [2]: 1.12 | rescue above control [3]: -5.82 | cytochrome c release ratio [4]: 0.68 | inhibition of aggregation [5]: 19.1%

OCc1ccccc1O
inhibition [1]: -8.47% | score [2]: 1.17 | rescue above control [3]: 12.8 | cytochrome c release ratio [4]: 0.81 | inhibition of aggregation [5]: 67.8%

CCOC(=O)C(C)(C)Oc1ccc(Cl)cc1
inhibition [1]: 24.9% and 18.3% | score [2]: 0.66 and 0.84 | rescue above control [3]: -9.07 and 5.03 | cytochrome c release ratio [4]: 0.65 and 0.84 | inhibition of aggregation [5]: 70.5% and -5.88%

C[n+]1ccccc1/C=N/O
inhibition [1]: 17.5% | score [2]: 1.27 | rescue above control [3]: 6.93 | cytochrome c release ratio [4]: 1.18 | inhibition of aggregation [5]: 91.3%

NC(Cc1ccc(Cl)cc1)C(=O)O (stereo not given)
inhibition [1]: 2.04% | score [2]: 1.27 | rescue above control [3]: 22.3 | cytochrome c release ratio [4]: 0.79 | inhibition of aggregation [5]: 83.3%

Nc1ccc(S(=O)(=O)Nc2ccnn2-c2ccccc2)cc1
inhibition [1]: -0.92% | score [2]: 1.43 | rescue above control [3]: -6.57 | cytochrome c release ratio [4]: 0.99 | inhibition of aggregation [5]: 4.55%

O=C(CCBr)N1CCN(C(=O)CCBr)CC1
inhibition [1]: -31.6% | score [2]: 0.93 | rescue above control [3]: 9.78 | cytochrome c release ratio [4]: 0.86 | inhibition of aggregation [5]: 52.8%

CCCCCCOc1ccccc1C(N)=O
inhibition [1]: 0.61% | score [2]: 0.45 | rescue above control [3]: -0.6 | cytochrome c release ratio [4]: 1.11 | inhibition of aggregation [5]: 67.5%

CO[C@@H]1[C@@H](OC(N)=O)[C@@H](O)[C@H](Oc2ccc3c(O)c(NC(=O)c4ccc(O)c(CC=C(C)C)c4)c(=O)oc3c2C)OC1(C)C
inhibition [1]: -0.61% | score [2]: 1.59 | rescue above control [3]: -8.05 | cytochrome c release ratio [4]: 0.96 | inhibition of aggregation [5]: -73.2%

CC(=O)Oc1ccc(C(c2ccc(OC(C)=O)cc2)c2ccccn2)cc1
inhibition [1]: 10.5% | score [2]: 1.05 | rescue above control [3]: 5.96 | cytochrome c release ratio [4]: 1.37 | inhibition of aggregation [5]: 74.4%

CN(C)CCC(c1ccccc1)c1ccccn1 (stereo not given)
inhibition [1]: 12.1% | score [2]: 1.44 | rescue above control [3]: -9.39 | cytochrome c release ratio [4]: 1 | inhibition of aggregation [5]: -15.2%

Cc1ccsc1/C=C/C1=NCCCN1C
inhibition [1]: 26.5% | score [2]: 0.99 | rescue above control [3]: -7.31 | cytochrome c release ratio [4]: 0.66 | inhibition of aggregation [5]: 25.5%

NCCCCCC(=O)O
inhibition [1]: -5.51% | score [2]: 1.37 | rescue above control [3]: 1.88 | cytochrome c release ratio [4]: 1.36 | inhibition of aggregation [5]: 75.6%

O=C(O)c1ccccc1O
inhibition [1]: 11.5% | score [2]: 0.77 | rescue above control [3]: -5.04 | cytochrome c release ratio [4]: 0.97 | inhibition of aggregation [5]: 56.1%

CC[N+](CC)(CC)CCOc1cccc(OCC[N+](CC)(CC)CC)c1OCC[N+](CC)(CC)CC
inhibition [1]: 2.37% | score [2]: 1.11 | rescue above control [3]: 4.9 | cytochrome c release ratio [4]: 1.78 | inhibition of aggregation [5]: 83.6%

CN(Cc1cc(Br)cc(Br)c1N)C1CCCCC1
inhibition [1]: 50% | score [2]: 1.59 | rescue above control [3]: -1.24 | cytochrome c release ratio [4]: 1.12 | inhibition of aggregation [5]: 80.3%

O=C1C(O)=C(O)C(=O)C(O)=C1O
inhibition [1]: 0.61% | score [2]: 0.92 | rescue above control [3]: -5.82 | cytochrome c release ratio [4]: 1.43 | inhibition of aggregation [5]: 8.97%
